This is one part of a sample in which hits are shown more often than they occur.
ST2 IL33 inh: blocks human ST2 binding to IL-33 | AlphaLISA ST2-Fc/biotin-IL-33 interaction, 1 h | actives 2.3% (n = 78,000) | AID 1259354 | inhibition, % for hits at 17 µM; in the data active = inhibition above about 30%
Target sequence (Q01638 whole entry, looked up): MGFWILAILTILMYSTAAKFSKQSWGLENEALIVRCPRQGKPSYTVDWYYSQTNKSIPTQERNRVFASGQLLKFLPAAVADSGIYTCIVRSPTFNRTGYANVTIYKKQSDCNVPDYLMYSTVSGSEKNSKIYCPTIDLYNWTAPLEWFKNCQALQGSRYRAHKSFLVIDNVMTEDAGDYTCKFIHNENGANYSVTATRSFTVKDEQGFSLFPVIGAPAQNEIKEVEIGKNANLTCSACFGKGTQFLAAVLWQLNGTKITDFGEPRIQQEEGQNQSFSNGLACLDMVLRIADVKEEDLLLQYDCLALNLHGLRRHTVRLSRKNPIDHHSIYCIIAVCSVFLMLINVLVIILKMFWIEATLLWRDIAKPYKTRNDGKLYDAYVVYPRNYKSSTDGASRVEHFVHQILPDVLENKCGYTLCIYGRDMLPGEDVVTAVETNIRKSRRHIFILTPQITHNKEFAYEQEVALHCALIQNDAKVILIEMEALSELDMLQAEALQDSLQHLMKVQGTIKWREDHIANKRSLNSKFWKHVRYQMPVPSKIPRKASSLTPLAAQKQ
Starred values were filed as active, the others as inactive; i = inactive.

SMILES	ST2 IL33 inh
COc1ccc(O)c(C(=O)CC(=O)c2ccccc2)c1	32%*
COc1ccc(CN2C[C@H](O)C[C@H]2c2nc(-c3ccc(OC(F)(F)F)cc3)no2)cc1	31%*
O=[N+]([O-])c1ccc(C2CNC(c3ccc4c(c3)OCO4)O2)cc1 (centres undefined)	i
O=C(Nc1cc2cc(Cl)ccc2oc1=O)c1ccc(-c2ccccc2)cc1	i
O=C(NCc1ccco1)c1ccc2c(c1)N(Cc1ccccc1Cl)C(=O)CS2	i
CC(C)NC(=O)NC[C@H]1O[C@@H](CC(=O)NCCN2CCOCC2)[C@H](O)[C@@H]1O	i
N#C/C(=C\Nc1ccc(S(N)(=O)=O)cc1)c1nc(-c2ccccc2)cs1	i
NS(=O)(=O)c1ccc(NC(=O)c2ccccc2[N+](=O)[O-])cc1	32%*
COc1ccc(-n2ccc3ccccc32)cc1	i
CCC1CN(CCNC(=O)Cc2cccc(F)c2)Cc2cc(OC)ccc2O1 (centres undefined)	i
NC(=O)[C@H](CC1CCCCC1)NC(=O)[C@H]1CNCCN1C(=O)C1CCNCC1	i
COC[C@H]1CCCN1C(=O)CC[C@H]1CNC(=O)[C@@H]2[C@@H](CCN2CC(C)(C)C)N1C	i
O=C(c1ccc2c(c1)OCO2)N1CCN=C1SCc1ccccc1Cl	i
CC(Cc1c[nH]c2ccccc12)NC(=O)c1ccc(Cl)cc1 (centres undefined)	i
N#Cc1c(NC(=O)c2cc(-c3cccs3)on2)sc2c1CCCC2	i
COc1ccc(C2C(C(=O)Nc3ccc(C)cc3C)=C(C)Nc3nnnn32)c(OC)c1 (centres undefined)	i
Cc1csc2ncc(C(=O)Nc3ccc(Cl)cc3)c(=O)n12	i
Cc1nc2c(ccc3nc(NC(=O)c4ccc(OC(C)C)cc4)sc32)s1	i
CCCCSc1nnc(-c2ccccc2N)c(=O)[nH]1	i
O=[N+]([O-])c1ccc(N2CCCC2)cc1N1CCOCC1	i
CN(CCc1ccccn1)c1ncccc1CNC(=O)NC1CCCCC1	i
Cc1noc(-c2ccc(N3CC[C@@H](c4ccc5c(c4)OCO5)[C@H](O)C3)nc2)n1	i
Nc1cc2c3c(cccc3n1)C(=O)c1ccccc1-2	34%*
CC(=O)Nc1ccc2c(c1)CN(C(C)(C)C)CO2	i
OC(COCc1ccc2c(c1)OCO2)CN1CCN(c2cccc(Cl)c2)CC1 (centres undefined)	i
SMILES	ST2 IL33 inh
O=C(Nc1ccc(Cl)c(Cl)c1)[C@@H]1C[C@@H]1c1ccccc1	i
Nc1c(C(=O)NCc2ccco2)nnn1Cc1ccc(Cl)cc1	i
Cc1ccn2c(Nc3ccc4c(c3)OCO4)c(-c3ccccn3)nc2c1	31%*
CSc1nc2c(c(=O)[nH]1)C(c1ccc(C(C)C)cc1)C1=C(CC(C)(C)CC1=O)N2 (centres undefined)	i
Cc1nn(C)c(C)c1CCC(=O)N1CC(c2ccccn2)C1	i
Cc1[nH]cnc1CN(C)Cc1ccccc1-n1cccn1	i
COc1cccc(/C=C2\N=C(SC)SC2=O)c1OCc1ccccc1	40%*
CC1(C)CC(=O)C2=C(C1)Nc1cc(C(=O)c3ccccc3)ccc1NC2c1cccnc1 (centres undefined)	33%*
c1ccc(-c2nc3c(c(NC4CCCNC4)n2)CCC3)cc1 (centres undefined)	i
CCc1c(C)cc(C(=O)NCC2CCN(CC(C)C)C2)c(=O)n1C (centres undefined)	i
COc1ccc(CNc2oc(COc3ccc(Cl)cc3)nc2C#N)cc1	i
O=[N+]([O-])c1cc(C(F)(F)F)ccc1N1CCN(c2ccc([N+](=O)[O-])c3cccnc23)CC1	45%*
CC(=O)N1c2c(cc(Br)cc2S(=O)(=O)NCc2cccs2)CC1C (centres undefined)	i
CCCN1CCN(CCCNC(=O)CSc2cc(=O)n(C)c3ccccc23)CC1	i
COc1cc(C2C(C#N)=C(N)Oc3nc[nH]c(=O)c32)ccc1OC(C)C (centres undefined)	i
Cc1ccc(C(=O)N2CCC(n3nccc3NC(=O)Nc3ccccc3C)CC2)s1	i
CCOc1ccc(C2Oc3c(cc(Br)cc3OC)C=C2[N+](=O)[O-])cc1OC (centres undefined)	36%*
CCCSc1nnc2c(n1)OC(c1cccnc1)Nc1ccc(Br)cc1-2 (centres undefined)	i
C/C(=C\CC[C@@H](C)[C@H]1CC(O)[C@@]2(C)C3CC[C@H]4C(C)(C)[C@@H](O[C@@H]5OC(COC6OCC(O)C(O)C6O)C(O)C(O)C5O)CC[C@@]45C[C@@]35CC(O)[C@]12C)C(=O)OC1OC(CO)C(O)C(O)C1O (some centres undefined)	i
COc1cc(NC(=O)C2CCN(S(=O)(=O)c3cccc4cccnc34)CC2)cc(OC)c1	i
COc1ccc(S(=O)(=O)Nc2ccccc2Br)cc1OC	i
CC(C)c1cc(C2CCCN2C(=O)c2cnn3c2CCCC3)no1 (centres undefined)	32%*
CCOc1cc(/C=C2\OC(=O)c3c2cc(C)[nH]c3=O)ccc1O	i
Cc1cc(C(=O)Nc2c(C)nn(Cc3ccccc3C)c2C)no1	i
O=[N+]([O-])c1cccc(C=Nc2ccc(S(=O)(=O)Nc3ccccn3)cc2)c1	i
SMILES	ST2 IL33 inh
CC(=O)c1ccc(NC(=O)c2cccc(C)c2)cc1	i
C=CCn1c(SCC(=O)NCCc2ccccc2)nnc1-c1ccc(Cl)cc1Cl	i
CCn1c(-c2ccc(OC)c(F)c2)csc1=Nc1ccccc1	73%*
O=[N+]([O-])c1cc(Cc2ccccc2)ccc1O	36%*
O=C(CCc1ccc2c(c1)OCO2)N1CCOC(Cc2ccccc2)C1 (centres undefined)	i
CC(C)Cc1n[nH]c(Cn2nc(Cc3ccccc3)c3ccccc3c2=O)n1	i
CC(=O)Nc1cc(C(=O)N2CCC(c3ccccc3F)C2)cc2ncn(Cc3ccc(F)cc3)c12 (centres undefined)	i
CN(CCC1CCOCC1)C(=O)CC1C(=O)NCCN1Cc1cccc2ccccc12 (centres undefined)	i
O=C(O)CCC(=O)N1CCc2cc(S(=O)(=O)N3CCN(c4ccccc4)CC3)ccc21	i
Cc1nc(NCc2ccc(F)cc2)c2c(C)c(C)sc2n1	i
COc1ccccc1N1CCN(C2CCCN(Cc3cccn3-c3cccnc3)C2)CC1 (centres undefined)	i
O=C(NCc1ccccc1Cl)c1cc(-c2ccncc2)nc2ccccc12	i
Oc1cccc2ccc(/C=C/c3cc4c(cc3Br)OCO4)nc12	32%*
CCOc1ccc(NC2=CC(=NS(=O)(=O)c3ccc(OC)cc3)c3ccccc3C2=O)cc1	94%*
O=C(O)c1ccc2c(c1)C1C=CCC1C(C(=O)O)N2 (centres undefined)	82%*
CC(=O)N1/C(=C/c2ccncc2)C(=O)c2ccccc21	39%*
O=C(CN1CCOCC1)Nc1ccc(NC(=O)CN2CCOCC2)cc1	i
CCOc1ccc(NC(=O)c2ccccc2Cl)cc1	i
COc1cccc(NC(=O)c2cc3cc4ccc(OC)cc4nc3o2)c1	38%*
Cc1ccc(Nc2cc(C)nc(Nc3ccc(NC(=O)c4cccc(F)c4)cc3)n2)cc1	i
O=[N+]([O-])c1cccnc1N1CCOCC1	i
COc1ccc(-c2c(C#N)c(N)nc3c2c(=O)n(C)c(=O)n3C)cc1O	i
CN(C)C(=O)c1ccc2c(c1)N(CC(=O)N1CCOCC1)C(=O)C1CCCCN21 (centres undefined)	i
CN1CCC(C)(CN(C)Cc2ccc(-n3ccnc3)cc2)C1 (centres undefined)	i
Cc1nc(C)c(Cc2ccccc2)c(=O)[nH]1	i
COc1ccc(/C=C(\C#N)c2nc(-c3ccc(C)cc3)cs2)cc1	60%*

Screening results as filed in PubChem BioAssay.
